The list is not random: actives were taken first. Their share in the collection is about 2.8%.
CF NFkB block = inhibitors of PAF-induced NF-kB signaling, primary screen, cell-based, GFP fluorescence, uHTS | inhibition, % at 5 µM | KKLEB NF-kB-GFP reporter, GFP fluorescence overnight | 360,000 tested, 0.86% active;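 active means at least 50% inhibition at 5 µM, scaled per plate between neutral and stimulator controls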;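 further: PAF is a Pseudomonas aeruginosa culture filtrate used as stimulus; plate controls were PAF-stimulated DMSO wells for no effect and unstimulated DMSO wells for full effect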
Shn3 3UTR inh = reduction of Shn3 3'UTR firefly luciferase signal, primary screen, Schnurri-3 inhibitor project, cell-based, Clone20 osteoblasts, set 2 | Clone20 osteoblast Shn3 3'UTR firefly luciferase, 24 h | inhibition, % at 12.5 µM | 360,000 tested, 0.52% active | AID 588674, 2011;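 active means mean inhibition of at least 75% with every replicate also reaching 75%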;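 further: 0% = median of neutral control wells and 100% = pilot-screen positive control compound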
KKLEB cytotox = cytotoxicity in KKLEB CF airway cells, primary screen, cytotoxicity control for CF NF-kB inhibitor project, cell-based, uHTS, fluorescence assay plates | 360,000 tested, 0.36% active | KKLEB CF airway cells viability, ATPlite luminescence, overnight; stronger effect = lower value; cells stimulated with P. aeruginosa culture filtrate | activity change (cytotoxicity), % at 5 µM | AID 602141, 2011;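 active means corrected activity change at or below -50% at 5 µM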
HIF-2a block = HIF-2a reporter inhibitors, primary screen, luminescence, 786-0 RCC cells | 786-0 RCC cells HIF-2a reporter, luciferase luminescence, overnight | inhibition, % at 18.8 µM | 360,000 tested, 0.72% active;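 active means inhibition of the luminescence signal of 40% or more relative to plate controls, in a single-dose primary screen at 18.75 µM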
Peg3 prom inh-1 = Peg3 promoter-driven luciferase inhibitors, primary screen, cell-based, HeLa, luciferase luminescence | HeLa PEG-Prom luciferase reporter, overnight | inhibition, % at 20 µM | 360,000 tested, 1.7% active | AID 588405, 2011;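 active means inhibition of at least 50% at 20 µM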
MITF TRPM1 inh = inhibitors of MITF-dependent TRPM1 promoter reporter, primary screen, cell-based, SK-MEL-5, single point, luciferase; SK-MEL-5 TRPM1 promoter luciferase, 24 h; inhibition, % at 12.5 µM; 330,000 tested, 0.83% active; AID 488899, 2010;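 active means mean inhibition across replicates of 60% or more, whatever share of single replicates reaches that level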
Peg3 prom inh-2 = Peg3 promoter reporter inhibitors, retest, confirmation, cell-based, HeLa, luciferase reporter, single concentration. 1,300 tested, 84% active. HeLa PEG-Prom luciferase reporter, luminescence, overnight. AID 602417, 2012. shares compounds with Peg3 prom inh-1. inhibition, % at 20 µM;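 active means at 20 µM dose, 40% or more inhibition averaged across four replicates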
Active calls of the source: *; nt = not tested or not shown.

SMILES	CF NFkB block	Shn3 3UTR inh	KKLEB cytotox	HIF-2a block	Peg3 prom inh-1	MITF TRPM1 inh	Peg3 prom inh-2
COc1ccc(/C=C/C(=O)NCCN=C2NS(=O)(=O)c3ccccc32)cc1	-3	-26	7	-5	10	-8	nt
CC(C)(C)C(c1nc2ccccc2[nH]1)n1c(-c2ccsc2)nc2ccccc21 (stereo not drawn)	nt	nt	nt	1	nt	nt	nt
O=C(O)CCN1CCN(S(=O)(=O)c2ccc3ccccc3c2)CC1	-4	0	5	21	16	-6	nt
O=C(O)c1cccc(NC2=C(Cl)C(=O)c3ccccc3C2=O)c1	-12	-51	-1	-81	-128	36	nt
CC(=O)n1cc(N(C(=O)CCl)c2ccc([N+](=O)[O-])cc2)c2ccccc21	80*	nt	-83*	30	90*	69*	99*
CC1=NOC(=O)/C1=C\c1ccc(-c2ccccc2Br)o1	58*	91*	-20	49*	93*	89*	99*
O[C@H]1C[C@H](c2ccccc2)N(CC2CCCCC2)C[C@@H]1n1cc(C2CC2)nn1	3	8	-10	-50	-11	nt	nt
CC1(C)Oc2cc3oc(-c4cc(O)cc(O)c4)cc3cc2CC1O (stereo not drawn)	-7	46	-10	38	59*	50	65*
CN(C)c1ccc(S(=O)(=O)N2CCCCC2)cc1NC(=O)COc1ccccc1F	-3	0	-11	8	14	8	nt
COc1cc(NC(=O)c2ccco2)c(C(=O)OCC(=O)c2c[nH]c3ccccc23)cc1OC	5	15	-11	0	75*	-7	nt
COc1cc(C(=O)Nc2nc(OC)c(-c3ccccc3)c(OC)n2)cc(OC)c1OC	6	25	-14	-12	50*	15	43*
CC(C)Cc1ccc(C(C)C(N)=NCCc2ccccc2)cc1 (stereo not drawn)	10	2	-28	10	104*	71*	99*
CC(C)(C)NC(=S)N/N=C/c1c(Cl)cccc1Cl	-4	-4	-2	-7	6	-16	nt
Cc1ccc(NC(=S)NNc2ncc(C(F)(F)F)cc2Cl)c(C)c1	17	11	-1	27	23	-10	nt
CCCCC(=O)NC(c1ccc(OC)c(OC)c1)c1c(O)ccc2ccccc12 (stereo not drawn)	4	-51	0	5	11	1	nt
COc1ccc(C(C)(O)c2nc(-c3ccc(S(C)(=O)=O)cc3)cs2)cc1 (stereo not drawn)	-4	-8	-13	9	15	nt	nt
COc1cccc(CNS(=O)(=O)c2ccc3c(c2)C(C)(C)C(=O)N3C)c1	5	11	-1	9	-1	-25	nt
COc1cccc(Nc2nc(C(N)C3CCCCC3)cs2)n1 (stereo not drawn)	6	23	-5	5	96*	nt	63*
CCCOC(=O)c1cccc(Nc2nc(-c3cccnc3)nc3ccccc23)c1	0	67	-22	21	96*	48	95*
Cc1cc(C)c2sc(N(CCCN(C)C)C(=O)c3ccc(S(=O)(=O)N4CCCc5ccccc54)cc3)nc2c1	26	-1	-27	-22	102*	83*	99*
CCC1Sc2ccc(S(=O)(=O)CCC(=O)Nc3ccc(OC(F)(F)F)cc3)cc2NC1=O (stereo not drawn)	15	1	7	21	11	-3	nt
C#CCOCCOCCOCCNc1nc(N2CCN(C(=O)[C@H](CC(N)=O)n3cc(C(N)[C@H](C)CC)nn3)CC2)nc(N2CCN(C(=O)[C@H](CC(N)=O)n3cc(C(N)[C@@H](C)CC)nn3)CC2)n1 (stereo partly drawn)	9	-17	6	6	-3	-4	nt
Cc1cc(CSc2ccccc2)ccc1NC(=O)c1ccc(Br)cc1	-11	16	11	7	54*	4	23
CC(C)(c1ccccc1)c1ccc(OCCN2CCOCC2)cc1	-4	7	-8	4	1	4	nt
Cc1ccsc1/C=N/Nc1cccc(C(=O)O)c1	-24	76	6	86*	86*	96*	74*

Screening data deposited in PubChem BioAssay by several laboratories.
